Test results taken from PubChem BioAssay.
A number with no mark means an inactive call. The rule behind the calls is not given here.

target: Pantothenate synthetase (Mycobacterium tuberculosis (strain ATCC 25618 / H37Rv)) (UniProt P9WIL5); assay: Coupled enzyme confirmation of inhibitors against recombinant Mtb PanC (AID 375); conditions: coupled enzyme assay; at 10 µM, hits give high values;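 note: 0% = full reaction with vehicle and 100% = no enzyme background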
Sequence (P9WIL5 whole entry, looked up): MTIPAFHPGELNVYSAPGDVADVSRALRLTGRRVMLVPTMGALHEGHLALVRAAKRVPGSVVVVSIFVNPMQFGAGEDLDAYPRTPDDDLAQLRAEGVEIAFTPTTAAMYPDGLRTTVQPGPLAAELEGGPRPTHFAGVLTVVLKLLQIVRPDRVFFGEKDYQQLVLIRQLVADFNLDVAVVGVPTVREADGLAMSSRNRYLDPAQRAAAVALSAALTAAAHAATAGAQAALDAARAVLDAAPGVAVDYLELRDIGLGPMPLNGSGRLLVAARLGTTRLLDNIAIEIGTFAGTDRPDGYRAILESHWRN

Row | Compound | inhibition [%]
1 | CCC(C)NC(=O)C1CCCN(S(=O)(=O)c2ccc(-n3cnnn3)cc2)C1 (stereo not given) | 0
2 | CCOC(=O)c1[nH]c2ccc(C)cc2c1N=C(C)N(C)C | 11
3 | COCCNC(=O)C(c1ccc(C)o1)N(Cc1ccc(OC)cc1)C(=O)Cn1nnc2ccccc21 (stereo not given) | 1
4 | CCCN(CCC)S(=O)(=O)c1ccc(NS(C)(=O)=O)cc1 | 0
5 | CC(C)(C)OC(=O)N1CC(O)CC1C(=O)OCC(=O)c1ccc(Cl)cc1 (stereo not given) | 0
6 | O=C(CSc1nnc(-c2ccco2)n1CC1CCCO1)NC1CCCC1 (stereo not given) | 0
7 | COc1c(S(=O)(=O)n2nc(C)cc2C)ccc(Cl)c1Cl | 3
8 | O=C(C1CC2CCC1C2)N1CCN(Cc2ccc3c(c2)OCO3)CC1 (stereo not given) | 8
9 | COC(=O)CCC(=O)CN | 0
10 | Cn1c(=O)c(C(=S)NC(=O)C2CC2)c(N)n(Cc2ccccc2)c1=O | 3
11 | COc1cc(OC)cc(C(=O)NCCN2CCOCC2)c1 | 0
12 | O=C(c1cccnc1)N1CCN(C(=O)c2ccccc2F)CC1 | 4
13 | COc1ccccc1NC(=O)N1c2ccc(F)cc2CCC1C (stereo not given) | 8
14 | Cc1nc(NC(=O)C23CCC(C)(C(=O)O2)C3(C)C)sc1C (stereo not given) | 0
15 | CCN1C(=O)c2ccccc2S(=O)(=O)c2ccc(C(=O)NCc3cccnc3)cc21 | 0
16 | O=C(O)CCCCCCC1C(=O)NC(=O)N1CCC(O)C1CCCCC1 (stereo not given) | 0
17 | Cn1c(SCC(N)=O)nnc1C1CCN(S(=O)(=O)c2ccccc2C(F)(F)F)CC1 | 0
18 | CCOc1ccc(NC(=O)CC2NCCNC2=O)cc1 (stereo not given) | 9
19 | C[C@H]1C[C@H]2[C@@H]3CCC4=CC(=O)C=C[C@]4(C)[C@@]3(Cl)[C@@H](O)C[C@]2(C)[C@@]1(O)C(=O)CO | 4
20 | CCCCOC(=O)CN1C(=O)c2ccc(C(=O)OCCCC)cc2C1=O | 0

Row | Compound | inhibition [%]
21 | Cn1c(C(=O)NCCN2CCN(c3ccccc3F)CC2)cc2c(=O)n(C)c3ccccc3c21 | 7
22 | COc1ccc(-c2noc(CSc3nc4ccccc4c(=O)n3-c3ccccc3)n2)cc1OC | 1
23 | Cc1ccc(NC(=O)CSc2nnc(NC(=O)CN3CCOCC3)s2)cc1 | 5
24 | FC(F)(F)c1cccc(N2CCN(Cc3cccnc3)CC2)c1 | 4
25 | C=CCC(Nc1ccco1)c1ccccc1 (stereo not given) | 1
26 | Cc1nnc(NC(=O)c2ccco2)s1 | 5
27 | CCn1c(Cc2ccc(OC)cc2)nnc1SCC(=O)Nc1cccc(C(=O)OC)c1 | 5
28 | O=C(CCCN1CC=C(n2c(=O)[nH]c3ccccc32)CC1)c1ccc(F)cc1 | 0
29 | Cc1cc(N=Cc2cc(Br)ccc2O)no1 | 6
30 | Cc1ccc(S(=O)(=O)C(C#N)c2nc3ccccc3nc2OC(C)C)cc1 (stereo not given) | 0
31 | O=C(CCCCCn1c(SCc2ccncc2)nc2ccccc2c1=O)NCc1ccco1 | 0
32 | CCCNS(=O)(=O)c1ccc(OCC(=O)Nc2ccccc2F)cc1 | 0
33 | COC(=O)CCC(NC(=O)c1cc(-c2ccc3c(c2)OCCO3)oc1C)C(=O)OC (stereo not given) | 0
34 | CN1CCN(C(=O)NC2CCCN2S(=O)(=O)c2ccc(Cl)cc2)CC1 (stereo not given) | 0
35 | Cc1cc(C)n(S(=O)(=O)c2cc(C(=O)O)c(Cl)cc2Cl)n1 | 0
36 | COc1ccccc1-c1noc(-c2cccnc2)n1 | 13
37 | Nn1c(CSc2nc3ccccc3o2)nnc1CSc1nc2ccccc2o1 | 0
38 | COc1cc(/C=N/n2c(C)nnc2C)cc(OC)c1OC | 4
39 | CCCC(=O)Nc1ccccc1NC(=O)CCC | 0
40 | COC(=O)c1cc2oc(C)cc2n1CC(=O)N(C)c1ccccc1 | 0
